Experimental data from PubChem BioAssay AID624260 (Broad Institute, 2012).
The whole screen tested about 44,000 compounds, of which about 30 (0.07%) were called active. About 1% were inconclusive and are not listed. Shown is part of a subset that was picked to be rich in actives. A number with no mark means an inactive call. Cut-off read from the data, not from the text of the source: active = inhibition above about 54% (passing the limit was not always enough); inconclusive = no clear call, values can overlap the other calls.

What follows are compounds tested against Histone-lysine N-methyltransferase NSD2 (Homo sapiens) (UniProt O96028) (assay: inhibitors of human NSD2, primary screen, biochemical, plate reader, single point (AID 624260;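 note: inhibitors reduce the monomethyl H3K36 fluorescence signal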)). Conditions: NSD2-SET H3K36me1 DELFIA fluorescence, at 12.5 µM, hits give high values.
Sequence of Histone-lysine N-methyltransferase NSD2 (Homo sapiens) (O96028 whole entry, looked up): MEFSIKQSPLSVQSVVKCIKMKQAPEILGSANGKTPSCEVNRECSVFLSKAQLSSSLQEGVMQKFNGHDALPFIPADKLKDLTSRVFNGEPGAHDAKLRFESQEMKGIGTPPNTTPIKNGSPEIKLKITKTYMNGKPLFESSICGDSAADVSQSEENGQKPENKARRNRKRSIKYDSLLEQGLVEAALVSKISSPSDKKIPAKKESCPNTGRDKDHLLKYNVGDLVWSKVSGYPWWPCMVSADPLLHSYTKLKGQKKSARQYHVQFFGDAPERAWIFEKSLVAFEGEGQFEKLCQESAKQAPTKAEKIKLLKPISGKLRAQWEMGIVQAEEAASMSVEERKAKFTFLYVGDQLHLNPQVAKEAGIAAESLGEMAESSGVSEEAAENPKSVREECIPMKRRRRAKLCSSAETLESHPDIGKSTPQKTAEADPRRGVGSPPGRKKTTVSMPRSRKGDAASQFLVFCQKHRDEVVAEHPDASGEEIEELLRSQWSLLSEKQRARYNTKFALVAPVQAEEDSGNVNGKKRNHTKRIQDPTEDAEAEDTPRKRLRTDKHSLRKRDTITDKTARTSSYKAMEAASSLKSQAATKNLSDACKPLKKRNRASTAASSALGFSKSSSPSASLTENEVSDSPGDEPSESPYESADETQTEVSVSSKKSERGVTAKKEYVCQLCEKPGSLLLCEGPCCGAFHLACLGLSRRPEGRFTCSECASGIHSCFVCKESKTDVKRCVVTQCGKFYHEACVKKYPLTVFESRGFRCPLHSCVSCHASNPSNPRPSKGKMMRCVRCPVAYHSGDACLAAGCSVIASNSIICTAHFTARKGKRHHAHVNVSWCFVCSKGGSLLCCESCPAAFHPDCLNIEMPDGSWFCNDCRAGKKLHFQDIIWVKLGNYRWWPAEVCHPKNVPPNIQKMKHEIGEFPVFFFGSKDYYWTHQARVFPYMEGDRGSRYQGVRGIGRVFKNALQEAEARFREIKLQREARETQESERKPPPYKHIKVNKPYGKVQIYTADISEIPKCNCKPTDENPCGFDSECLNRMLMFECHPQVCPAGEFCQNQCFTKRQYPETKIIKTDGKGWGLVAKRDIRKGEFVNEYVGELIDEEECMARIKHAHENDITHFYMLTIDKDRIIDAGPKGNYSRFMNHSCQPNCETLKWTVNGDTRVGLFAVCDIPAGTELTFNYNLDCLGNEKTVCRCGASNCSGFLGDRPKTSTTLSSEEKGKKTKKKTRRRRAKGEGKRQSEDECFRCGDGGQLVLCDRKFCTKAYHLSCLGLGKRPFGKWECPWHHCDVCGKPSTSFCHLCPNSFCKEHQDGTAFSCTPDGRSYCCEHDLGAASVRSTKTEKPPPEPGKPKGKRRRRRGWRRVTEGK

| Structure (SMILES) | inhibition [%] |
| --- | --- |
| C[C@@H]1CCCCO[C@H](CN(C)C(=O)Cc2ccccc2)[C@H](C)CN([C@@H](C)CO)C(=O)c2cc(NS(=O)(=O)c3ccc(F)cc3)ccc2O1 | 6.79 |
| C[C@@H]1CN([C@@H](C)CO)C(=O)c2cc(C#CC3CCCCC3)cnc2O[C@H]1CN(C)C(=O)Cc1ccccn1 | -1.35 |
| C[C@@H]1CCCCO[C@H](CN(C)C(=O)CCC(F)(F)F)[C@H](C)CN([C@H](C)CO)C(=O)c2cc(NC(=O)NC3CCCCC3)ccc2O1 | -3.86 |
| C[C@@H]1CN([C@@H](C)CO)C(=O)Cc2cc(NC(=O)CCCCCC(=O)Nc3ccccc3N)ccc2O[C@H]1CN(C)Cc1ccc(Cl)c(Cl)c1 | -4.04 |
| COc1ccc(NC(=O)N(C)C[C@H]2OCc3ccccc3-c3ccccc3C(=O)N([C@H](C)CO)C[C@@H]2C)cc1 | -1.37 |
| C/C=C/c1cnc2c(c1)C(=O)N([C@@H](C)CO)C[C@@H](C)[C@H](CN(C)C(=O)c1cnccn1)O2 | 0.45 |
| CC(C)NC(=O)N(C)C[C@@H]1Oc2ncc(C#Cc3ccncc3)cc2C(=O)N([C@@H](C)CO)C[C@@H]1C | 4.8 |
| C[C@@H]1CN([C@H](C)CO)C(=O)c2cc(NS(=O)(=O)c3cn(C)cn3)ccc2O[C@@H](C)CCCCO[C@@H]1CN(C)C(=O)CCC(F)(F)F | -0.203 |
| CNC[C@H]1Oc2cc(C#CCOC)ccc2S(=O)(=O)N([C@@H](C)CO)C[C@H]1C | -0.881 |
| Cc1ccccc1S(=O)(=O)N(C)C[C@@H]1OCc2ccccc2-c2c(n(C)c3ccccc23)C(=O)N([C@H](C)CO)C[C@H]1C | -9.38 |
| C[C@@H]1CN([C@@H](C)CO)C(=O)Cc2cc(NC(=O)Nc3ccc(C(F)(F)F)cc3)ccc2O[C@H]1CN(C)C(=O)Nc1ccc(F)cc1 | -13.8 |
| C[C@@H]1CN([C@H](C)CO)S(=O)(=O)c2ccc(Br)cc2O[C@@H]1CN(C)Cc1cncnc1 | 1.53 |
| C[C@@H]1CCCCO[C@H](CN(C)Cc2ccc(Cl)c(Cl)c2)[C@@H](C)CN([C@@H](C)CO)C(=O)c2cc(NC(=O)Nc3ccccc3)ccc2O1 | -6.5 |
| C[C@H](CO)N1C[C@H](C)[C@@H](CN(C)S(=O)(=O)c2cccs2)Oc2ccc(NC(=O)Nc3ccc(C(F)(F)F)cc3)cc2CC1=O | -1.82 |
| C[C@H](O)C#Cc1ccc2c(c1)O[C@@H](CN(C)C(=O)C1CC1)[C@H](C)CN([C@H](C)CO)S2(=O)=O | 3.98 |
| COc1cccc(S(=O)(=O)N(C)C[C@H]2Oc3cc(C#CCN(C)C)ccc3S(=O)(=O)N([C@H](C)CO)C[C@H]2C)c1 | 1.49 |
| O=C(Nc1ccc2c(c1)[C@H]1C[C@@H](CC(=O)N3CCc4ccccc4C3)O[C@H](CO)[C@H]1O2)Nc1ccccc1F | 2.01 |
| C[C@@H]1CN([C@@H](C)CO)C(=O)c2c(c3ccccc3n2C)-c2ccccc2CO[C@@H]1CN(C)S(=O)(=O)c1ccc(F)cc1 | -1.17 |
| Cc1ccc(-c2cnc3c(c2)C(=O)N([C@H](C)CO)C[C@H](C)[C@@H](CN(C)S(C)(=O)=O)O3)cc1 | 4.66 |
| C[C@H](CO)N1C[C@H](C)[C@@H](CN(C)S(=O)(=O)c2cccc(F)c2)Oc2cc(C#CCN(C)C)ccc2S1(=O)=O | 0.824 |

| Structure (SMILES) | inhibition [%] |
| --- | --- |
| C[C@H](CO)N1C[C@H](C)[C@@H](CN(C)S(=O)(=O)c2cccc(F)c2)Oc2ncc(-c3cccc(F)c3)cc2C1=O | -2.04 |
| Cc1cc(C)c(/C=C2\C(=O)Nc3ccccc32)[nH]1 | -2.13 |
| COc1cc(/C=N/NC(=O)c2ccc(C(=O)NO)cc2)ccc1O | -2.52 |
| C[C@H](CO)N1C[C@H](C)[C@@H](CN(C)C(=O)Nc2ccccc2)Oc2ncc(C3=CCCC3)cc2C1=O | -0.747 |
| CCCNC(=O)N(C)C[C@H]1Oc2ncc(C#Cc3ccncc3)cc2C(=O)N([C@@H](C)CO)C[C@@H]1C | 4.58 |
| COCC#Cc1ccc2c(c1)O[C@@H](CN(C)Cc1cccnc1)[C@@H](C)CN([C@H](C)CO)S2(=O)=O | 5.56 |
| C[C@H]1CN([C@@H](C)CO)C(=O)c2cc(-c3cccc(F)c3)cnc2O[C@@H]1CN(C)C(=O)c1ccccn1 | 3.24 |
| C[C@H](CO)N1C[C@H](C)[C@@H](CN(C)Cc2ccccn2)Oc2ncc(-c3cccc(F)c3)cc2C1=O | 2.22 |
| C[C@H](CO)N1C[C@H](C)[C@@H](CN(C)C(=O)Nc2ccc3c(c2)OCO3)Oc2ccc(NS(=O)(=O)c3ccc(Cl)cc3)cc2CC1=O | 1.14 |
| C[C@@H]1CN([C@H](C)CO)C(=O)Cc2cc(NC(=O)Nc3cccc4ccccc34)ccc2O[C@H]1CN(C)C(=O)Nc1ccc2c(c1)OCO2 | -7.81 |
| O=C(C[C@H]1C[C@H]2c3cc(NC(=O)Nc4ccc(F)cc4)ccc3O[C@H]2[C@@H](CO)O1)NCC1CC1 | 2.39 |
| COc1ccc(NC(=O)N(C)C[C@H]2Oc3ncc(C#C[C@@H](C)O)cc3C(=O)N([C@H](C)CO)C[C@H]2C)cc1 | -13 |
| C[C@H]1CN([C@@H](C)CO)S(=O)(=O)c2ccc(-c3ccncc3)cc2O[C@@H]1CN(C)C(=O)CC1CC1 | -0.24 |
| COc1ccc(NC(=O)Nc2ccc3c(c2)C(=O)N([C@@H](C)CO)C[C@@H](C)[C@H](CN(C)C(=O)CCC(F)(F)F)OCCCC[C@@H](C)O3)cc1 | -1.97 |
| CC(/C=C/C(=O)NO)=C\c1ccccc1OCc1ccc(COc2ccc3ccncc3c2)cc1 | -5.12 |
| Cc1noc(C)c1NC(=O)N(C)C[C@@H]1Oc2ccc(NC(=O)Nc3cccc4ccccc34)cc2CC(=O)N([C@@H](C)CO)C[C@H]1C | -4.68 |
| C[C@H](CO)N1C[C@H](C)[C@@H](CN(C)Cc2ccccc2)OCCCC[C@H](C)Oc2ccc(NC(=O)Cc3ccccc3)cc2C1=O | -3.29 |
| CCCC#Cc1cnc2c(c1)C(=O)N([C@@H](C)CO)C[C@@H](C)[C@@H](CN(C)Cc1ccccc1F)O2 | 4.92 |
| C[C@H](CO)N1C[C@H](C)[C@@H](CN(C)CC2CC2)Oc2ccc(NC(=O)CCCN(C)C)cc2CC1=O | 3.07 |
| COCC#Cc1ccc2c(c1)O[C@H](CN(C)C(=O)CC1CC1)[C@@H](C)CN([C@@H](C)CO)S2(=O)=O | 8.01 |

| Structure (SMILES) | inhibition [%] |
| --- | --- |
| CCC(=O)N(C)C[C@H]1Oc2cc(/C=C/c3ccccc3)ccc2S(=O)(=O)N([C@H](C)CO)C[C@@H]1C | 2.05 |
| CC(C)CC#Cc1ccc2c(c1)O[C@@H](CN(C)C(=O)c1ccccc1F)[C@H](C)CN([C@H](C)CO)S2(=O)=O | -7.41 |
| CC(C)CC#Cc1ccc2c(c1)O[C@H](CN(C)C(=O)c1cccnc1)[C@@H](C)CN([C@H](C)CO)S2(=O)=O | 0.112 |
| CC(C)CC#Cc1ccc2c(c1)O[C@H](CN(C)C(=O)CC1CC1)[C@@H](C)CN([C@@H](C)CO)S2(=O)=O | -15.5 |
| C[C@H](O)C#Cc1ccc2c(c1)O[C@H](CN(C)Cc1cccnc1)[C@H](C)CN([C@H](C)CO)S2(=O)=O | 2.25 |
| C[C@H](CO)N1C[C@H](C)[C@@H](CN(C)C(=O)C2CC2)Oc2cc(-c3cccc(C#N)c3)ccc2S1(=O)=O | -3.58 |
| C[C@@H]1CN([C@@H](C)CO)S(=O)(=O)c2ccc(C#Cc3ccccc3F)cc2O[C@H]1CN(C)C(=O)c1ccc2c(c1)OCO2 | -0.635 |
| COc1ccc(NC(=O)Nc2ccc3c(c2)[C@H]2C[C@H](CC(=O)NC4CCCC4)O[C@H](CO)[C@H]2O3)cc1 | -1.24 |
| CNC[C@@H]1OCCCC[C@H](C)Oc2ccc(NS(=O)(=O)c3ccc(F)cc3)cc2C(=O)N([C@@H](C)CO)C[C@@H]1C | -5.42 |
| CCCNC(=O)C[C@H]1C[C@@H]2c3cc(NC(=O)COC)ccc3O[C@@H]2[C@@H](CO)O1 | 3.25 |
| C[C@@H]1CN([C@@H](C)CO)C(=O)c2cc(C#Cc3ccncc3)cnc2O[C@@H]1CN(C)C(=O)CN(C)C | 3.43 |
| C[C@H](CO)N1C[C@H](C)[C@@H](CN(C)C)Oc2cc(C#Cc3ccccc3)ccc2S1(=O)=O | -6.31 |
| COc1ccccc1S(=O)(=O)N(C)C[C@@H]1Oc2cc(C#CCC3CCCC3)ccc2S(=O)(=O)N([C@H](C)CO)C[C@H]1C | -16.6 |
| CN(C)C(=O)C[C@@H]1C[C@@H]2c3cc(NC(=O)C4CCOCC4)ccc3O[C@@H]2[C@@H](CO)O1 | -0.279 |
| O=C(C[C@H]1C[C@H]2c3cc(NC(=O)Nc4ccc(F)cc4)ccc3O[C@H]2[C@H](CO)O1)NCC1CC1 | 5.06 |
| C[C@@H]1CN([C@@H](C)CO)S(=O)(=O)c2ccc(Br)cc2O[C@H]1CN(C)S(=O)(=O)c1ccccc1 | 0.606 |
| C[C@H]1CN([C@@H](C)CO)S(=O)(=O)c2ccc(Br)cc2O[C@H]1CN(C)C(=O)C1CC1 | 6.22 |
| O=C(C[C@@H]1C[C@@H]2c3cc(NC(=O)c4ccc5c(c4)OCO5)ccc3O[C@@H]2[C@@H](CO)O1)NCC1CC1 | 0.538 |
| C/C=C/c1ccc2c(c1)O[C@H](CN(C)C(C)=O)[C@H](C)CN([C@H](C)CO)S2(=O)=O | 8.37 |
